# Laboratory results taken from ChEMBL document CHEMBL1961873, “Compounds: GSK PKIS; Assays: Nanosyn kinase panel” (2012).
# Columns and labels:
# [1] = molecular target: CDK3/Cyclin E (Homo sapiens) (UniProt P24864+Q00526); conditions: at 1 µM;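 also: each figure is a mean percent inhibition of the CDK3/cyclin E complex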
# [2] = molecular target: Cyclin-dependent kinase 4 (Homo sapiens) (UniProt P11802); conditions: at 0.1 µM
# [3] = molecular target: Cyclin-dependent kinase 4 (Homo sapiens) (UniProt P11802); conditions: at 1 µM
# [4] = molecular target: Cyclin-dependent kinase 5 (Homo sapiens) (UniProt Q00535); conditions: at 0.1 µM
# Cyclin-dependent kinase 5 (Homo sapiens), sequence (Q00535 whole entry, looked up): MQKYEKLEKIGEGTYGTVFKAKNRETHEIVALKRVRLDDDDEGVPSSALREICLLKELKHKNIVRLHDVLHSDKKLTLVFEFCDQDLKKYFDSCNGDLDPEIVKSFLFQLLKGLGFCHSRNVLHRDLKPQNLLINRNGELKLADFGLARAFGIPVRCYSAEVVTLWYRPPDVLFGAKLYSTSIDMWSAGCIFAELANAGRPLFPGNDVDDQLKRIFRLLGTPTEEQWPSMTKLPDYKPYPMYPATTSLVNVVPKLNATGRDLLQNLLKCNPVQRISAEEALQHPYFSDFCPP
# [5] = molecular target: Cyclin-dependent kinase 5 (Homo sapiens) (UniProt Q00535); conditions: at 1 µM
# [6] = molecular target: Cyclin-dependent kinase 6 (Homo sapiens) (UniProt Q00534); conditions: at 0.1 µM
# Cyclin-dependent kinase 6 (Homo sapiens), sequence (Q00534 whole entry): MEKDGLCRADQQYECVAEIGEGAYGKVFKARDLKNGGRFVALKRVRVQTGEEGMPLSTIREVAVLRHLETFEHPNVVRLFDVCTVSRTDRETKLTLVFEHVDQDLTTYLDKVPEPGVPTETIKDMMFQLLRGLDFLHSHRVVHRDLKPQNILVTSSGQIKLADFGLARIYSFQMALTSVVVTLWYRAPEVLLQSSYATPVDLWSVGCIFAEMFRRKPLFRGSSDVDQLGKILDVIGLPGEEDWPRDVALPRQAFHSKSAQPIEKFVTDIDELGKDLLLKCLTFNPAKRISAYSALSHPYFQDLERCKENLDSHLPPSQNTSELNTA
# [7] = molecular target: Cyclin-dependent kinase 6 (Homo sapiens) (UniProt Q00534); conditions: at 1 µM
# [8] = molecular target: Dual specificity protein kinase CLK2 (Homo sapiens) (UniProt P49760); conditions: at 0.1 µM
# Dual specificity protein kinase CLK2 (Homo sapiens), sequence (P49760 whole entry, looked up): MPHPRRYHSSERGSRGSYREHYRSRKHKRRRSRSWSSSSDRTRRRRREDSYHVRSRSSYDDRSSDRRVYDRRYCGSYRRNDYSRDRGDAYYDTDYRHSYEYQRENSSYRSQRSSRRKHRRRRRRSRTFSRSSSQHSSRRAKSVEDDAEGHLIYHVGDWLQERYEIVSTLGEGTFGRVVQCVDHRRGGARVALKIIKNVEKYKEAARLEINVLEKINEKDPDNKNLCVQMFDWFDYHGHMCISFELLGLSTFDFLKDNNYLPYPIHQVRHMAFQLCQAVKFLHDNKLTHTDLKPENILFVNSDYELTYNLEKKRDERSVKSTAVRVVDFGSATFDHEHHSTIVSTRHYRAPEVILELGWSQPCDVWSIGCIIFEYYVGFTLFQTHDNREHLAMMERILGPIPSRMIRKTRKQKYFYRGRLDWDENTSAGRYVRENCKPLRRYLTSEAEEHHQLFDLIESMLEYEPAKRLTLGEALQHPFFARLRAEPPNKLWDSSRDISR
# [9] = molecular target: Dual specificity protein kinase CLK2 (Homo sapiens) (UniProt P49760); conditions: at 1 µM
# [10] = molecular target: Dual specificity protein kinase CLK3 (Homo sapiens) (UniProt P49761); conditions: at 0.1 µM
# Dual specificity protein kinase CLK3 (Homo sapiens), sequence (P49761 whole entry, looked up): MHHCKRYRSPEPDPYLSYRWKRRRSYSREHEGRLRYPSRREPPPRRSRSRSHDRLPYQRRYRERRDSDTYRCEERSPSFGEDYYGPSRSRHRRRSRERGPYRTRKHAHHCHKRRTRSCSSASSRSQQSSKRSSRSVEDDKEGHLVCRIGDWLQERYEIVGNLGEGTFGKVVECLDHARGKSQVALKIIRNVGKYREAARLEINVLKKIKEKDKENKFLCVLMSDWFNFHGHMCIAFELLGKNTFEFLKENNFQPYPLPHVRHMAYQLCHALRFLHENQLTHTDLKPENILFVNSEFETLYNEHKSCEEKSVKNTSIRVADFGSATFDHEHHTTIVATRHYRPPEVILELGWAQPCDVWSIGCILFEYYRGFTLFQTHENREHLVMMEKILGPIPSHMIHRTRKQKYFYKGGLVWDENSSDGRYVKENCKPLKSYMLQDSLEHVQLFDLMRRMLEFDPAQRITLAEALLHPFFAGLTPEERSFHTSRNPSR
# CDK3/Cyclin E (Homo sapiens), sequence (P24864 whole entry, looked up): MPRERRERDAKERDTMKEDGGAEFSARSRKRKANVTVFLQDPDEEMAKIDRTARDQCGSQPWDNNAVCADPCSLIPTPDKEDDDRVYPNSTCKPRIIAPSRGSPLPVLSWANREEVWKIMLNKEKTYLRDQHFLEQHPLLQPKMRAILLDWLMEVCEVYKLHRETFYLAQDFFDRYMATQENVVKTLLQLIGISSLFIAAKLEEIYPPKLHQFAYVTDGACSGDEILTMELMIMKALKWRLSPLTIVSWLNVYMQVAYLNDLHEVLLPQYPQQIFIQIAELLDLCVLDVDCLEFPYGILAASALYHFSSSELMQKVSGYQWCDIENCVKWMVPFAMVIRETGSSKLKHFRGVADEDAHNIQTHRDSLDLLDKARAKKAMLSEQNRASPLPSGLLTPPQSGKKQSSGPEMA
# CDK3/Cyclin E (Homo sapiens), sequence (Q00526 whole entry, looked up): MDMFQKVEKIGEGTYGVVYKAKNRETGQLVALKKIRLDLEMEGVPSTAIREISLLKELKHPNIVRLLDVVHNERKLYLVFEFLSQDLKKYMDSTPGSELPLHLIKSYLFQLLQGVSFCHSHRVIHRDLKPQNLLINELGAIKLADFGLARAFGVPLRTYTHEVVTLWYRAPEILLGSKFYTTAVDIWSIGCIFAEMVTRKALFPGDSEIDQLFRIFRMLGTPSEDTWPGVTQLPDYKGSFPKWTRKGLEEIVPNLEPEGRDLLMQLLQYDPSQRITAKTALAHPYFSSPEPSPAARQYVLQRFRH
# Cyclin-dependent kinase 4 (Homo sapiens), sequence (P11802 whole entry): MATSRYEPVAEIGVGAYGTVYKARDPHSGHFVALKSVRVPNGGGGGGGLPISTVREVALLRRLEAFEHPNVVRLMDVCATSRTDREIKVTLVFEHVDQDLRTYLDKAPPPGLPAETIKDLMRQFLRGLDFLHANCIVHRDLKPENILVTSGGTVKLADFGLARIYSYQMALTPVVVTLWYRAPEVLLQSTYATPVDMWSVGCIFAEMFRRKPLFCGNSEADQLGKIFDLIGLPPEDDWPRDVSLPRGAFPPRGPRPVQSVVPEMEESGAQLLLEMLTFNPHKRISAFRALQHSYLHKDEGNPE
SMILES,inhibition [1] [%],inhibition [2] [%],inhibition [3] [%],inhibition [4] [%],inhibition [5] [%],inhibition [6] [%],inhibition [7] [%],inhibition [8] [%],inhibition [9] [%],inhibition [10] [%]
COc1cccc(-n2ncc3c(N/N=C/c4ccncc4)ncnc32)c1,49.4,16.5,52.6,39.7,78.8,15.4,51.1,4.97,35,4.27
NS(=O)(=O)c1ccc(-c2ccc3c(NC(=O)C4CC4)n[nH]c3c2)cc1,5.48,3.11,6.7,2.07,4.41,13.7,46.3,1.09,-0.2,0.84
CCn1c(-c2nonc2N)nc2c(C#CC(C)(C)O)ncc(OC[C@@H]3CCCN3)c21,-4.39,0.04,1.01,-0.13,-0.81,-2.82,-5.08,1.88,9.59,0.26
Cc1cc(-c2ccco2)cc(C)c1/C=C/c1cncc(-c2nn[nH]n2)c1,-1.27,0.48,2.4,0.53,1.53,-2.45,-0.96,-1.47,-2.94,0.27
NC(=O)c1sc(-n2cnc3cc(C(F)(F)F)ccc32)cc1OCc1ccccc1Br,-2.44,1.17,2.92,0.88,2.08,-0.56,-1.42,0.89,0.1,-0.27
Nc1nonc1-c1nc2cnccc2n1C1CCCCC1,11.3,0.8,5.81,5,18,-5.33,1.64,3.99,39.2,-0.8
COc1cc2c(cc1Nc1nc(Nc3ccsc3C(N)=O)c3cc[nH]c3n1)N(C(=O)CN(C)C)CCC2,-1.3,3.79,5.67,0.94,-0.24,5.85,6.19,15.6,72,1.22
CCn1c(-c2nonc2N)nc2c(C#CCN)ncc(OCCCN)c21,2.11,-2.32,-2.14,1.95,1.6,0.56,-5.81,1.13,0.74,-0.24
CCn1c(-c2nonc2N)nc2c(C#CC(C)(C)O)nc(O[C@@H](CN)c3ccccc3)cc21,-0.03,1.37,4.92,2.41,4.69,-4.5,3.24,10.2,56.3,-1.43
COc1cc(C=NNc2ncnc3c2cnn3Cc2ccccc2)ccc1O,2.73,0.2,5.23,2.79,16.2,–,-0.46,-0.27,3.62,0.25
CCn1c(-c2nonc2N)nc2c(C#CC(C)(C)O)ncc(OCC3CCNCC3)c21,1.62,-1.61,3.91,1.05,5.69,-0.95,4.82,5.25,29.4,-2.14
NS(=O)(=O)c1ccc(N/C=C2\C(=O)Nc3ccc4ncsc4c32)cc1,94.7,30.7,64.6,60.7,72.8,36.8,69,11.6,64.1,1.81
COc1cccc(COc2cc(-n3cnc4ccccc43)sc2C(N)=O)c1,-2.65,0.26,1.36,-0.51,-0.16,-4.03,-1,0.48,1.3,-0.79
Fc1ccc(-c2ncn(C3CCNCC3)c2-c2ccnc(Oc3ccccc3)n2)cc1,-2.25,-3.54,-2.32,-3.32,-2.14,-6.2,-4.11,0.8,-0.83,-3.78
